High-throughput results as filed in PubChem.
A selection: hits, their analogues and other compounds. The true share with any hit is near 4%.
Anthrax LF prot: anthrax lethal factor protease inhibition. P15917. multiplex microsphere protease cleavage assay, LF. inhibition, % at 10 µM. actives 0.12% (n = 360,000). AID 588501
VHR inh abs: DUSP3 (human) phosphatase inhibition. AID 1654. P51452. inhibition, % at 13.3 µM. recombinant VHR phosphatase, pNPP absorbance. actives 0.52% (n = 290,000); in the data active = inhibition above about 50%
Target sequence (P51452 whole entry, looked up): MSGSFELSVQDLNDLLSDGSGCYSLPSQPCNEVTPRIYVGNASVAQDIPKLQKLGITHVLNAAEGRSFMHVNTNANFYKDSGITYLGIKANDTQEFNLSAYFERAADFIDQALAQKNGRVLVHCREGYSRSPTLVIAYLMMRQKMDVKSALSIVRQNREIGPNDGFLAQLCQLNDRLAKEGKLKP
BoNT F protease: BoNT F light chain protease inhibition | Multiplex microsphere protease cleavage assay, flow cytometry | inhibition, % at 10 µM | actives 0.22% (n = 360,000) | AID 588497; in the data active = inhibition above about 35%, passing the limit was not always enough; inconclusive = no clear call, values can overlap the other calls
BoNT-A LC inh2: BoNT A light chain protease inhibition | multiplex microsphere protease substrate cleavage, flow cytometry | inhibition, % at 10 µM | actives 0.17% (n = 360,000) | AID 588499
MazEF act: increases E. coli MazEF RNase cleavage of RNA; AID 504720; FAM/BHQ RNA-DNA oligo cleavage fluorescence, 5 h; activation, % at 20 µM; P0AE70; actives 0.32% (n = 350,000); in the data active = activation above about 50%
Target sequence (P0AE70 whole entry, looked up): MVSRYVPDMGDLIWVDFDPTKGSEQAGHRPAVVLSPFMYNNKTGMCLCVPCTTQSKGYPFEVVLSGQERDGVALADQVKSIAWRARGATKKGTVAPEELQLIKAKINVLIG
Bead autofluor: flagged as autofluorescent in microsphere protease counterscreen; actives 3.1% (n = 360,000); AID 624483; fluorescence intensity (test concentration not listed); compound autofluorescence counterscreen, microsphere flow cytometry; hits give high values; in the data active = fluorescence intensity above about 16000; inconclusive = no clear call, values can overlap the other calls
Of the large screens only hits and unclear results are named; the others gave an inactive call. Cut-off read from the data, not from the text of the source, unless noted: active = inhibition above about 30%; inconclusive = no clear call, values can overlap the other calls; inactive = below that.

COc1ccccc1N1CCN(S(=O)(=O)c2ccccc2)CC1	Bead autofluor 19619
CCC(=O)c1cc2c(cc1NC(=O)c1ccc(C)cc1)OCCO2	BoNT-A LC inh2 inconclusive, Bead autofluor 20255
O=S1(=O)N=C(Oc2ccccc2)c2ccccc21	Bead autofluor 23213
CCCC(=O)Nc1nc2ccc(OC)cc2s1	none
Cc1ccccc1C(=O)NCCCn1ccnc1	BoNT F protease 37
CCOCCCNC(=O)Cn1nc(-c2ccccc2)ccc1=O	none
Fc1ccc(NC(=S)N/N=C/c2ccc(F)c(F)c2)c(F)c1	VHR inh abs 52, Bead autofluor inconclusive
COc1ccc(/C=C(/C#N)C(=O)NC2CCCCC2)cc1Br	BoNT F protease 36
Cc1ccnc(SCC(=O)Nc2sc3c(c2C#N)CCCC3)n1	none
C/C(CC(=O)Nc1c(C)cc(C)cc1C)=N\NC(=O)OC(C)(C)C	none
N/C(=N\OC(=O)c1ccc(Br)cc1)c1ccccc1	Bead autofluor 25293
COc1ccccc1/C=C1\SC(=S)N(CCC(=O)NC2=NCCS2)C1=O	MazEF act 172
CCN(CC)CCOC(=O)c1ccc(NC(=O)c2cccc(C)c2[N+](=O)[O-])cc1	none
COc1ccc(NC(=O)CC(=O)Nc2ccc(OC)cc2)cc1	none (no result: VHR inh abs)
CCOc1cccc(/C=N/NC(=O)c2cccnc2)c1O	VHR inh abs 51.5, BoNT F protease inconclusive
Cc1ccc(C(=O)Nc2ccc(Br)c(C(F)(F)F)c2)cc1	Bead autofluor 16589
Cc1sc2nc(SCC(=O)C(C)(C)C)n(Cc3ccco3)c(=O)c2c1C	Bead autofluor 22551
CC(=NCCCN1CCOCC1)c1c(O)n(Cc2ccccc2)c(=O)[nH]c1=O	none
CN1C(=O)C(O)(CC(=O)c2cccnc2)c2ccccc21 (centres undefined)	Bead autofluor 23918
O=C(C1CC2C=CC1C2)N1CCN(c2ccccc2)CC1 (centres undefined)	none
Cc1ccccc1-n1nc2c(c1NC(=O)COc1ccc(Cl)cc1)CS(=O)C2 (centres undefined)	none
COc1cc(N2CCCC2)c(OC)cc1/C=C(/C#N)c1ccc(F)cc1	BoNT F protease 35
CCOc1ccc2[nH]cc(C(=O)NCc3ccccc3)c(=O)c2c1	BoNT F protease inconclusive
CCOC(=O)N1CCC(Nc2c(NCCN3CCN(Cc4ccccc4)CC3)c(=O)c2=O)CC1	Bead autofluor 21681
O=C(Nc1ccc2c(c1)C(=O)NC2=O)c1cccc(C(F)(F)F)c1	none
COc1ccc(-c2cn3cc(Cl)ccc3n2)cc1OC	VHR inh abs 53
Cc1ccccc1C(=O)NCCOc1ccccc1Cl	BoNT F protease inconclusive
O=C(CSc1nnc(Nc2ccccc2)s1)NCc1cccs1	none
Cn1c(=O)c2c(nc(CN3CCN(c4ccccc4)CC3)n2Cc2ccccc2Cl)n(C)c1=O	BoNT-A LC inh2 inconclusive, Bead autofluor 19891
Cc1nc(N2CCOCC2)[nH]c(=O)c1CCC(C)C	Bead autofluor 16493
CC(=O)Nc1ccc(S(=O)(=O)Nc2nnc(C(C)C)s2)cc1	Bead autofluor 16628
CCC1(c2ccccc2)NC(=O)N(CC(=O)Nc2cc(S(=O)(=O)N3CCCCC3)ccc2N(C)C)C1=O (centres undefined)	Bead autofluor inconclusive (no result: VHR inh abs)
O=S1(=O)CC(N2CCOCC2)c2ccccc21 (centres undefined)	none
COC(=O)Cn1c2ccc(OC)cc2c2nc3ccccc3nc21	MazEF act 236
O=C(Nc1cccc(-c2ccc(N3CCCCC3)nn2)c1)c1ccco1	none (no result: VHR inh abs)
Clc1ccccc1OCCCCn1ccnc1	none
O=C(CCCn1c(=O)oc2ccccc21)N1CCc2ccccc2C1	none
CCOC(=O)N1CCN(CC(=O)Nc2c(C(=O)OC)[nH]c3cc(C)ccc23)CC1	Bead autofluor 23057
CC1=C(C(=O)Nc2cccnc2)C(c2ccncc2)n2nnnc2N1 (centres undefined)	BoNT-A LC inh2 inconclusive, Bead autofluor 19936 (no result: VHR inh abs)
CC(C)Oc1ccc(C2C(C#N)=C(N)Oc3c2oc(CO)cc3=O)cc1 (centres undefined)	none
Cc1nc(NC(C)C(=O)O)c2nc(C)oc2n1 (centres undefined)	Bead autofluor 21393
Cc1ccc(-c2c(C(=O)N3CCOCC3)oc(=O)c3ccccc23)cc1	none
CCc1cc(=O)oc2cc(OCC(=O)NCc3ccccn3)ccc12	none
CC(Sc1nnc(-c2ccco2)n1C)C(=O)NC1CCCC1 (centres undefined)	none (no result: VHR inh abs)
Cc1cc(NC(=O)/C(C#N)=C\c2ccc(-c3ccc(SC(F)F)cc3)o2)n(-c2ccccc2)n1	MazEF act 432 (no result: VHR inh abs)
O=C(NCc1ccc2c(c1)OCO2)C1CCN(c2ncccn2)CC1	BoNT-A LC inh2 inconclusive, Bead autofluor 21984
COC(=O)C(O)(c1ccc2c(c1)CCCN2)C(F)(F)F (centres undefined)	none
O=[N+]([O-])c1ccc2c(c1)C(=NO)c1cc(F)ccc1-2	none (no result: VHR inh abs)
CC(O)C(O)C(O)C(O)/C=N/NC(=O)c1ccccc1 (centres undefined)	none
CCSc1nnc(-c2ccncc2)n1Cc1ccccc1	BoNT-A LC inh2 inconclusive, Bead autofluor 16561
O=C(Nc1ccccc1)NC1CS(=O)(=O)CC1O (centres undefined)	Bead autofluor 22098
O=C(COC(=O)CNC(=O)C12CC3CC(CC(C3)C1)C2)Nc1ccccc1	BoNT-A LC inh2 inconclusive, Bead autofluor 19773
CCc1cccc(C)c1NC(=O)c1cccnc1	Anthrax LF prot 31.2, BoNT F protease inconclusive
CCn1c(CC(=O)Nc2ccccc2)nnc1SCC(=O)Nc1ccccc1C(=O)OC	none
CC(=O)Nc1ccc(CN2CCN(c3cccc(C(F)(F)F)c3)CC2)cc1	Bead autofluor 17158
Cc1nn(C)c(NC(=O)c2ccccc2Cl)c1Br	none
CC(C)CNC(=S)NNC(=O)c1ccc2c(c1)OCO2	Bead autofluor 17145
Clc1ncccc1-c1nc2ccccc2n1Cc1ccccc1	BoNT-A LC inh2 inconclusive, Bead autofluor 20310
COCCCNC(=S)NNC(=O)c1ccc2c(c1)OCO2	none
CCn1c(SCC(=O)Nc2cc(C)on2)nnc1-c1ccc(S(=O)(=O)N2CCCC2)cc1	BoNT-A LC inh2 inconclusive, Bead autofluor 20376
COc1ccc(N(CC(=O)Nc2cc(C(=O)O)ccc2C)S(=O)(=O)c2c(C)noc2C)cc1	Bead autofluor 16981
CCOC(=O)c1c(N)n(CCOC(=O)c2cccs2)c2nc3ccccc3nc12	none
COc1ccc(N2CC(NC(=O)c3cccc4ccccc34)CC2=O)cc1OC (centres undefined)	none (no result: Anthrax LF prot, VHR inh abs, BoNT F protease, BoNT-A LC inh2, Bead autofluor)
CCn1c(SCC(=O)Nc2ccccc2C(=O)OC)nnc1-c1ccc(N)cc1	Bead autofluor 23878
